Spn DPM-DC inh: inhibitors of Streptococcus pneumoniae diphosphomevalonate decarboxylase; purified DPM-DC, PK/LDH coupled NADH fluorescence; calls only at 10 µM; AID 556; 65,000 compounds, 0.49% hits;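 active = the 320 compounds with the highest percent inhibition in the single-dose primary screen, excluding strongly autofluorescent ones, cut at about 32% in these data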;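 also: kinetic rate of NADH fluorescence loss reporting ADP formed by the decarboxylase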
Fluor 339 460: intrinsic fluorescence of library compounds, ex339/em460 – biochemical, MLSMR library, data from DPM-DC assay, artefact control, profiling panel | compound autofluorescence, ex339/em460 nm, NADH buffer; active compounds read high; 1 = no-compound wells, NADH background | fluorescence fold increase at 10 µM | 65,000 compounds, 5.5% hits | AID 709;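 active = at 10 µM, mean starting fluorescence two-fold or more over control wells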;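 also: signal is the first read of a kinetic run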
NADH enzymes: blocks coupling enzymes of NAD/NADH assays; 65,000 compounds, 0.02% hits; IC50, µM (highest dose often 10 µM); coupled PK/LDH NADH assays, four targets;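 active = single-dose screening hits from any of four coupled enzyme assays that gave an IC50 when retested across doses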;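 also: the DPM-DC format reads NADH fluorescence rather than 340 nm absorbance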
PMK inhibit: blocks S. pneumoniae phosphomevalonate kinase; inhibition, % at 10 µM; 65,000 compounds, 0.49% hits; purified PMK, PK/LDH-coupled NADH absorbance 340 nm;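 active = top-ranked compounds by inhibition in the single 10 µM screen, taking a fixed number of the strongest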
MK inhibit: inhibitors of Streptococcus pneumoniae mevalonate kinase; purified MK, PK/LDH-coupled NADH absorbance 340 nm; inhibition, % at 10 µM; 65,000 compounds, 0.48% hits;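 active = ranked among the strongest by inhibition in the single 10 µM screen, a fixed top-ranked set picked for dose follow-up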
A number is an active result; 0 = inactive; - = not tested or not shown; + = active, no number. Hits are enriched below; roughly 6.6% of the tested compounds scored in any of these assays.

SMILES | Spn DPM-DC inh | Fluor 339 460 | NADH enzymes | PMK inhibit | MK inhibit
CCN(C(=O)c1cc2cccc(OC)c2oc1=O)c1ccccc1 | 0 | 0 | 0 | 0 | 0
CCOC(=O)C(Cc1ccccc1)C(=O)Nc1nccs1 (stereo unspecified) | + | 0 | 0 | 0 | 0
COc1ccc(-c2c3c(=O)n(C)c(=O)n(C)c3cn2-c2cc(OC)ccc2OC)cc1 | - | 3.7 | 0 | 0 | 0
CC(=O)C(C)Oc1cc(C)cc2oc(=O)c(C)c(C)c12 (stereo unspecified) | - | 3.6 | 0 | 0 | 0
c1ccn2c(SCc3ccc4c(c3)OCO4)nnc2c1 | 0 | 0 | 0 | 0 | 48.0
O=C(Nc1ccc(-c2nc3cccnc3s2)cc1)c1ccc(Br)o1 | - | 2.2 | 0 | 0 | 0
CCn1c2c(c3cc(C(=O)O)ccc31)CCCC2=O | + | 2.57 | 0 | 0 | 0
N#Cc1nc(Cc2cccc3ccccc23)oc1NCCN1CCCCC1 | 0 | 0 | 0 | 0 | 0
COC(=O)c1ccc(NC(=O)C23CCC(C)(C(=O)O2)C3(C)C)cc1 (stereo unspecified) | 0 | 0 | 0 | 0 | 0
COC(=O)CSc1nc(C2CC2)cc(C(F)(F)F)c1C#N | 0 | 0 | 0 | 0 | 0
CCOc1cccc2cc(-c3cn4cc(C)ccc4n3)c(=O)oc12 | - | 5.05 | 0 | 0 | 0
COc1ccc(OC)c(-c2cc(C(=O)Nc3cc(C)on3)no2)c1 | 0 | 2.75 | 0 | 0 | 0
O=C(NCc1ccccc1F)C1CCCN(C(=O)NC2CCCCC2)C1 (stereo unspecified) | 0 | 0 | 0 | 0 | 0
N#Cc1nc(COc2ccccc2)oc1NCCN1CCOCC1 | 0 | 0 | 0 | 0 | 0
CCOc1ccccc1OCCCCN1CCCC1 | 0 | 0 | 0 | 0 | 50.0
N#Cc1nc(-c2ccc(Cl)cc2)oc1NCc1cccc2c1OCO2 | - | 3.8 | 0 | 0 | 0
Cc1c(Cl)cccc1Nc1ccccc1C(=O)O | 0 | 0 | 0 | 0 | 0
CCSc1ccccc1C(=O)N1CCN(c2ccccc2F)CC1 | 0 | 0 | 0 | 0 | 0
COc1cc2c(cc1OC)CN(Cc1cccs1)CC2 | 0 | 0 | 0 | 0 | 48
CCc1cc2c3c(c(=O)oc2cc1OC)CCCC3 | - | 3.8 | 0 | 0 | 0
O=C(C1CCCN(Cc2cccnc2)C1)N1CCCCC1 (stereo unspecified) | 0 | 0 | 0 | 0 | 45
Cn1c(=O)n(CCN2CCOCC2)c(=O)c2c1nc1n2CCN1c1ccccc1 | 0 | 0 | 0 | 0 | 0
CCc1nc(SCc2ccc(C(=O)OC)o2)c2c(=O)n(C)c(=O)n(C)c2n1 | 0 | 0 | 0 | 0 | 0
Cc1cccc(-n2c(=O)[nH]c3c(C(N)=O)nc(-c4ccccc4Cl)nc32)c1 | - | 2.15 | 0 | 0 | 0
CCOC(=O)C1CCCN(Cc2cc(Br)c(OC)cc2OC)C1 (stereo unspecified) | 0 | 0 | 0 | 0 | 50
SMILES | Spn DPM-DC inh | Fluor 339 460 | NADH enzymes | PMK inhibit | MK inhibit
CCCCN(C)CCn1c(=S)[nH]c2ccc(N3CCOCC3)cc2c1=O | 0 | 2.5 | 0 | 0 | 0
COC(=O)c1ccc(Nc2ncnc3c2cnn3-c2cccc(C)c2)cc1 | - | 2.1 | 0 | 0 | 0
O=C(O)C1=C(C(=O)Nc2ccc(F)c(Cl)c2)CCCC1 | 0 | 0 | 0 | 25.0 | 0
CC1(C)NC(=O)N(CCCSc2ccc(Cl)cc2)C1=O | 0 | 0 | 0 | 0 | 0
O=C(CSc1nnc2sc3ccccc3n12)NCc1ccc2c(c1)OCO2 | 0 | 0 | 0 | 0 | 0
O=S(=O)(c1ccccc1)c1nc(-c2cccs2)oc1NCC1CCCO1 (stereo unspecified) | 0 | 0 | 0 | 0 | 0
CCOC(=O)Cc1nnc2c(Nc3ccc(Cl)cc3)nc3nonc3n12 | 0 | 0 | 0 | 0 | 0
Nc1nnc(-c2ccco2)s1 | 0 | 0 | 0 | 0 | 0
CCCCC(CC)Cn1c2nc3ccccc3nc2c2c(=N)oc(C)nc21 (stereo unspecified) | - | 2.38 | 0 | 0 | 0
CCOC(=O)N1CCN(C(=O)C2CCN(S(=O)(=O)N3CCCC3)CC2)CC1 | 0 | 0 | 0 | 26.0 | 0
COCc1cc(C)nc(N2CCN(c3ccccc3)CC2)c1C#N | 0 | 0 | 0 | 0 | 0
COc1ccc2oc(=O)c(-c3nnc(NCc4ccco4)s3)cc2c1 | 0 | 0 | 0 | 0 | 0
CCCCn1c2c(c(=O)n(C)c1=O)C(CC(=O)OCC(=O)Nc1cccc(C(F)(F)F)c1)C(=O)N2 (stereo unspecified) | 0 | 0 | 0 | 0 | 0
O=C(CSc1nnc(NCc2ccccc2)s1)c1ccco1 | 0 | 0 | 0 | 0 | 0
CCN(CC)C(=O)CN1CCN(c2ccccc2F)CC1 | 0 | 0 | 0 | 0 | 68
COc1cccc(OC)c1-c1nn2c(-c3cc(-c4ccccc4)n[nH]3)nnc2s1 | 0 | 0 | 46µM | 26 | 0
COc1ccc(CC(NC(C)=O)C(=O)NC2CCN(c3nc(C)cc(C)c3C#N)CC2)c(OC)c1 (stereo unspecified) | 0 | 2 | 0 | 0 | 0
